According to PubChem BioAssay (NCI):
Values joined by “and” are separate entries in the source; they are usually repeats but may differ in a detail not shown here. Identical values can stand only once. About 83,000 compounds went through this panel and 20% of them were active in at least one assay; those are over-represented in the sample as a whole.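 How to read the values: 0–100, growth inhibition (40 = 60% inhibited); 0, no net growth; -100 to 0, cell death (-40 = 40% of starting cells died; -100 = all dead).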 A number with no mark means an inactive call. Active and inactive are the calls of the source. Rule for the calls: active = growth percent below 10; inactive = the rest.

Test system: MDA-MB-468 breast
Experiment: NCI-60 one-dose screen, 48 h (100 = growth as untreated, 0 = no growth, -100 = all killed)
Settings: 10 µM unless noted

Structure (SMILES) | growth
C=C(C)[C@@H]1CC[C@]2(C(=O)NCCCO)CC[C@]3(C)[C@H](CC[C@@H]4[C@@]5(C)CCCNC(C)(C)[C@@H]5CC[C@]43C)[C@@H]12 | 72.3%
Cc1ccc(SC2c3ccc(C)cc3Oc3nc(N)c(C#N)c(N)c32)cc1 (stereo not given) | -36.5% (active)
O=C(CCN1CCCC1)Nc1ccc2c(NCc3ccccc3)c3ccccc3nc2c1 | -37.1% (active)
CCC(=O)Nc1cc2c(cc1Cl)-c1ccccc1C2 | 97.9%
COc1cc2oc(-c3cccc(NC(=O)c4cccc([N+](=O)[O-])c4)c3)cc(=O)c2c(OC)c1OC | -1.02% (active)
C/C(=N\NC(=S)N1CCCC1)c1ccccn1 | -31.9% (active)
CC12CC3CC1C(C(=O)O2)C3C(=O)O (stereo not given) | 103%
C/C(=C(\c1ccc(OCCN2CCCCCC2)cc1)c1ccc(OC(=O)Cc2ccccc2)cc1)c1ccc(Cl)cc1 | -4.03% (active)
O=C(/C=C/c1ccco1)Nc1ncc(Cc2ccc(F)cc2)s1 | 21.5%
COc1ccc([N+](=O)[O-])c(S(=O)(=O)c2ccc(Cl)cc2)n1 | 52%
COc1cc(/C=C/c2cc(/C=C/c3ccc(O)c(OC)c3)[nH]c(=O)n2)ccc1O | 6.34% (active)
CNc1ccc(CSc2ccc(C)cc2)cc1 | 15.6%
O=[N+]([O-])c1ccc(Oc2ccccc2)cc1 | 103% and 113%
CCCCCn1c(=N)n(CC(O)COc2cccc(C)c2)c2ccccc21 (stereo not given) | -3.97% (active)
CCc1cccc(NC(=O)CNc2cc(S(=O)(=O)N(C)C)cc(C)c2C)c1 | 87.3%
COc1cc(O)c2c(c1)[C@H]1O[C@@H]1C[C@H](O)[C@H](O)C(=O)/C=C\C[C@H](C)OC2=O | -1.54% (active)
O=c1cc(-c2ccccc2)[nH]n1-c1nc2ccccc2[nH]1 | 66.2%
CCOC(=O)CN(c1sc(C)c(C)c1C(=O)OCC)S(=O)(=O)c1ccc(C)cc1 | 89.6%
O=C(N/N=C/c1c(Cl)cccc1Cl)c1ccccc1Nc1ccnc(C(F)(F)F)c1 | 53.5%
CCOc1ccc(Nc2nc(-c3c(C)nc4ncccn34)cs2)cc1 | 30.2%

Structure (SMILES) | growth
CC(=O)Oc1ccc(Nc2c3ccccc3nc3ccccc23)cc1 | -25.6% (active)
CCc1c(C(=O)N[C@@H]2c3cc(Cl)ccc3CC[C@@H]2O)[nH]c(C)c1C(C)=O | 94.1%
Cn1c(N)c(N=O)c(=O)[nH]c1=O | 115%
FC(F)(F)c1cc(N2CCCCC2)nc(NCCCNc2ccnc3cc(Cl)ccc23)n1 | 1.13% (active)
CC(C)Sc1nc(NNC(N)=S)c(C#N)c(-c2ccc(F)cc2)n1 | 98.4%
COc1cc(/C=C2\CCC/C(=C\c3ccc(OCC4CO4)c(OC)c3)C2=O)ccc1OCC1CO1 (stereo not given) | 20.1%
O=C(c1ccccc1)N(C(=O)c1ccccc1)N1CCCC1 | 108%
CCOc1ccc(/C=C(\C#N)c2cc3ccccc3[nH]2)cc1 | 33.4%
NC(C(=O)O)C(O)c1ccco1 (stereo not given) | 102%
N#Cc1ccccc1Cn1c2nc(=N)c3ccccc3c-2nc2ccccc21 | 24.3%
CC1=C2[C@@H](CC1)[C@]1(C)O[C@@](C(C)C)(C[C@H]1OC(=O)CO)[C@H]2OC(=O)CCCc1ccccc1 | 88.3%
O=C1OCC2=C1C(c1cccc(Cl)c1)c1cc3c(cc1N2CCO)OCO3 (stereo not given) | -10.2% (active)
COc1cc(C2CC(c3cccc(Nc4ccncc4)c3)=NN2c2ccc(Cl)cc2)cc(OC)c1OC (stereo not given) | 10.3%
O=C(CSc1cc[n+](CCCCO)c2ccccc12)n1ccc2ccccc21 | 108%
COc1ccc2c(c1)N(CCO)C1=C(C(=O)OC1)C2c1ccccc1 (stereo not given) | -14.2% (active)
Cc1cn(-c2nc3c(c(NCc4ccccc4)n2)COCC3)c2cccc(C(N)=O)c12 | 114% [0.5 µM]
Cc1nc2ccc(C(=O)NCc3cc(C(=O)O)c(C)o3)cc2nc1C | 98.7%
COc1ccc(C(=O)N/N=C/c2ccc(O)cc2O)cc1Nc1ccnc(C(F)(F)F)c1 | 29.2%
CC1(C)c2[nH]c3ccccc3c2C[C@]2(C)[C@H]3CC=C4[C@@H]5C[C@@](C)(C(N)=O)CC[C@]5(C)CC[C@@]4(C)[C@]3(C)CC[C@@H]12 | 21.7%
COc1ccc(-c2csc(NC(=O)CSc3nc(-c4ccccc4)cc(=O)[nH]3)n2)cc1 | 14.9%
